Columns and labels:
Assay in all cases: log2 ratio of Biotin-Ahx-Ub-VS probe labelling (fragment/DMSO); higher = less target engagement (more negative = stronger competition), active = hit call of the paper (q ≤ 0.05, log2 ratio ≤ -1)
Conditions in all cases: compound concentration: 200 uM; treatment time: 3 h
USP42 = target: T1, USP42 (UniProt Q9H9J4)
T1 sequence (whole entry): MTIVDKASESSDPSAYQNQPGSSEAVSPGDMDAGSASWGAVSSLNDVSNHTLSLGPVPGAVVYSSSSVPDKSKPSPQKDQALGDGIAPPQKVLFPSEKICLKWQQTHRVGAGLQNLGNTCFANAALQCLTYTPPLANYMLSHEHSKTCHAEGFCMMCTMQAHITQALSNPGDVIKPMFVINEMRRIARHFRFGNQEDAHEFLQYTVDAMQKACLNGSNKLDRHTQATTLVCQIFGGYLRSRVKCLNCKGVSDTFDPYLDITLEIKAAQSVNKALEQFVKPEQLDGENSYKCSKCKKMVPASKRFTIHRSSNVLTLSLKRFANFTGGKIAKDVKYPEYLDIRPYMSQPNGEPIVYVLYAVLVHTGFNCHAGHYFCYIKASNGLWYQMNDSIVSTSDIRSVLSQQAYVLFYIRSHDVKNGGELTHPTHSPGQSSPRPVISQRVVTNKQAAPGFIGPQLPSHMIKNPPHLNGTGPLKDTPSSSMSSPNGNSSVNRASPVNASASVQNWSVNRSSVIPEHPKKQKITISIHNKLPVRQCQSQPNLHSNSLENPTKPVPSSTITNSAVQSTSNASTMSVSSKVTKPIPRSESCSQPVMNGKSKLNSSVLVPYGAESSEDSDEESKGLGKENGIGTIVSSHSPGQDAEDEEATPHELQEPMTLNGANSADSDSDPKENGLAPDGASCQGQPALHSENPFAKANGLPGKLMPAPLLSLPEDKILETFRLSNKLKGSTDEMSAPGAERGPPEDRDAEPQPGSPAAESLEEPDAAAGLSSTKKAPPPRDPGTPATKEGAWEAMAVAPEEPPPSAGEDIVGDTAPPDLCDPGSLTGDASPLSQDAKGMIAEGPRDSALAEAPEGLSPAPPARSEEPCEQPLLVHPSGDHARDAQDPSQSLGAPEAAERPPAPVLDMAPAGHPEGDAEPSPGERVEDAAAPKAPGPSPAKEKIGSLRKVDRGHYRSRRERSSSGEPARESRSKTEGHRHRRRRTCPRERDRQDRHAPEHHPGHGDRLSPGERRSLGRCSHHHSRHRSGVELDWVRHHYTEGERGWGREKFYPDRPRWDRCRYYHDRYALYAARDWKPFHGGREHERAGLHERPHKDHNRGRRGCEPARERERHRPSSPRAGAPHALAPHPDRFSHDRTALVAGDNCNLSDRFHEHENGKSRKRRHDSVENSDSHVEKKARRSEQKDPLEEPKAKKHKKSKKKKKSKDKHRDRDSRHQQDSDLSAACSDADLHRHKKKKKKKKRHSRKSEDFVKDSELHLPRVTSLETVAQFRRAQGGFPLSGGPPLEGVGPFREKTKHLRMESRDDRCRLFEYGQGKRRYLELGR
Method in brief: (§1)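 HEK293T lysate (495 µg per sample, in Tris/CHAPS/IGEPAL buffer with protease inhibitors) was exposed in triplicate for 3 h to fragment at 200 µM or to vehicle, then to Biotin-Ahx-Ub-VS at 0.5 µM final for 1 h. Labelled DUBs were enriched on NeutrAvidin, digested with LysC and trypsin, and analysed by diaPASEF LC-MS/MS. Spectronaut label-free quantities were normalised to the global median, and values are average log2 ratios of fragment over vehicle from an unpaired t-test. Only proteins with ≥2 unique peptides were used.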

USP46 = USP46 (UniProt P62068)
Method in brief: as §1

USP47 = target: T2, USP47 (UniProt Q96K76)
T2 sequence (whole entry): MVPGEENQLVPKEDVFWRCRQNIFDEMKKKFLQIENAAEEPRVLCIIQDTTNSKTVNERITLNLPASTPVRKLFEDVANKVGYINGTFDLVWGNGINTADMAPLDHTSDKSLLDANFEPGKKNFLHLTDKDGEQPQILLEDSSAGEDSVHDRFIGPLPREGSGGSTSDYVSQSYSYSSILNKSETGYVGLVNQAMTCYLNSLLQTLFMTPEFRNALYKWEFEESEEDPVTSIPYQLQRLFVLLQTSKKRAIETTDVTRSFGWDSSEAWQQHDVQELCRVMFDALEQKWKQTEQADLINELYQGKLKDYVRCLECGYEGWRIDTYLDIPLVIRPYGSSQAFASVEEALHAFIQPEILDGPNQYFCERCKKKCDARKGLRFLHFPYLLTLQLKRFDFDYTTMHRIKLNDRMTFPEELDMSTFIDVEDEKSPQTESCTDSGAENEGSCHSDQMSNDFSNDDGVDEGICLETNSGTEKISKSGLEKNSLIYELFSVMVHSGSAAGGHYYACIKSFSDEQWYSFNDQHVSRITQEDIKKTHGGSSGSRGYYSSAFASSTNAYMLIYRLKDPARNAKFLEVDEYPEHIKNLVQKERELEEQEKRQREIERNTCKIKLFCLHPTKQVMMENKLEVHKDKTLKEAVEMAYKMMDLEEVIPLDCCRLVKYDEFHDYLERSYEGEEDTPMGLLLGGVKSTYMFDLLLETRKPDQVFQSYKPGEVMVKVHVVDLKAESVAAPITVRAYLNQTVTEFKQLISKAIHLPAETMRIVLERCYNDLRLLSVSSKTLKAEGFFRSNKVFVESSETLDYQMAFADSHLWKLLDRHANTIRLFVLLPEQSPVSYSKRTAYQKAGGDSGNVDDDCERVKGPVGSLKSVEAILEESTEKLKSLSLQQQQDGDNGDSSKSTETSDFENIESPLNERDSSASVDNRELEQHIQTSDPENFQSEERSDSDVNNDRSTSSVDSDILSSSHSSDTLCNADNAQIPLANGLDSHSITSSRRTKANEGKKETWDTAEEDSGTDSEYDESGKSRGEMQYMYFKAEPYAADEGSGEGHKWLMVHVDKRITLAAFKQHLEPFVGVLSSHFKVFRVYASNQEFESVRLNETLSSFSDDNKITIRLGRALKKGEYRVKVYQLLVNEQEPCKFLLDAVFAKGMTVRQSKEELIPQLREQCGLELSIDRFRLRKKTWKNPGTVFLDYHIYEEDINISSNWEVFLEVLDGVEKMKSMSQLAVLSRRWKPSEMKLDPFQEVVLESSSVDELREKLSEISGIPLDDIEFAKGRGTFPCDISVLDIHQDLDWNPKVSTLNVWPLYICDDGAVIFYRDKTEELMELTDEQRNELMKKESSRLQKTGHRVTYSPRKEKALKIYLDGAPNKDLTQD
Method in brief: as §1

USP48 = target: T3, USP48 (UniProt Q86UV5)
T3 sequence (whole entry): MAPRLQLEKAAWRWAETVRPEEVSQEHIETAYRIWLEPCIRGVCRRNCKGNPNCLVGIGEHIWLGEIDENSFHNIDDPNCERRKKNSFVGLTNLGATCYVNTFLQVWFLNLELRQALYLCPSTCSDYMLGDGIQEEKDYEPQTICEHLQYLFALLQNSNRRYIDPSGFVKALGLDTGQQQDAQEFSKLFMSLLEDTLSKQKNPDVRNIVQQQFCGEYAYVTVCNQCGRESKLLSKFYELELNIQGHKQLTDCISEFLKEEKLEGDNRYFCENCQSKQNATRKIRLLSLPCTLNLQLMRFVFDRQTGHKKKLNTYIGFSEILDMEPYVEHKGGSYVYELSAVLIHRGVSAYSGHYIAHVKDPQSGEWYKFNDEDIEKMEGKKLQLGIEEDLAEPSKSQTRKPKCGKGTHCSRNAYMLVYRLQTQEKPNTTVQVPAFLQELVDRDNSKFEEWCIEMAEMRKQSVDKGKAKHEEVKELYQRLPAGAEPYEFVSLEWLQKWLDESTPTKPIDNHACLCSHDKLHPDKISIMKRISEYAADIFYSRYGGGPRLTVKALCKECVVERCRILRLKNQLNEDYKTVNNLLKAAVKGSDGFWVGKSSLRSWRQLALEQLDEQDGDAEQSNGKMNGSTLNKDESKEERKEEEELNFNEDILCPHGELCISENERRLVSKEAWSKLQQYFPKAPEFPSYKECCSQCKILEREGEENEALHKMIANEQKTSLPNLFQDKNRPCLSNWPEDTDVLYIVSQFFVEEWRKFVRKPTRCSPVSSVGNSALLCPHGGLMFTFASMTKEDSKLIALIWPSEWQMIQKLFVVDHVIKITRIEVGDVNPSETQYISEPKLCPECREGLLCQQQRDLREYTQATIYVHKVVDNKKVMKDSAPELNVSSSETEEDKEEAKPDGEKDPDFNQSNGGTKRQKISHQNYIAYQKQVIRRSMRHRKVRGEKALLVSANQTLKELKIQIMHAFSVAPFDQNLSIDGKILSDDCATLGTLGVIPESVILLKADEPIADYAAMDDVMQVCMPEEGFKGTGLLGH
Method in brief: as §1

USP5 = target: T4, USP5 (UniProt P45974)
T4 sequence (whole entry): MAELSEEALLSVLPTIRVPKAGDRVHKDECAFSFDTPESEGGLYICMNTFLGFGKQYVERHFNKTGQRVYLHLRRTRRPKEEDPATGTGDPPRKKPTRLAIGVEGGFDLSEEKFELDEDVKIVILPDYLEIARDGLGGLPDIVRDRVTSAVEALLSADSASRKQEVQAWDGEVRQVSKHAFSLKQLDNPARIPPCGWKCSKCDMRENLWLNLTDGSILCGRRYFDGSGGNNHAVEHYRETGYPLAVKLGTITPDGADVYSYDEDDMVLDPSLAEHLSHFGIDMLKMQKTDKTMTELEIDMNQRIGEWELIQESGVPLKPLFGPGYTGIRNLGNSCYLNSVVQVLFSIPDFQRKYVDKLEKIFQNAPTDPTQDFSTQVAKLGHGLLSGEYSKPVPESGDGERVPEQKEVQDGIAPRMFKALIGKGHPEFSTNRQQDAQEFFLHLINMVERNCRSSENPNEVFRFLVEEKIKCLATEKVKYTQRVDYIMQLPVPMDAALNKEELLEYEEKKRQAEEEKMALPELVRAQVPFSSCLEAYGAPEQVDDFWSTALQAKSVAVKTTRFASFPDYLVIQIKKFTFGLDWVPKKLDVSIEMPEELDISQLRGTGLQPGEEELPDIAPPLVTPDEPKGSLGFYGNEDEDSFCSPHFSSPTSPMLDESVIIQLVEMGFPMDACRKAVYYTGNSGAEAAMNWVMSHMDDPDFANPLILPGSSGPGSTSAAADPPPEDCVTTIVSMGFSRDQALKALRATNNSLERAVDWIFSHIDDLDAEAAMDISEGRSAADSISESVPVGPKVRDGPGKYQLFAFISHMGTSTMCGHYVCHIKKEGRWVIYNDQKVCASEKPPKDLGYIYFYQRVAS
Method in brief: as §1

USP54 = USP54 (UniProt Q70EL1)
Method in brief: as §1

USP7 = USP7 (UniProt Q93009)
Method in brief: as §1

USP8 = target: T5, USP8 (UniProt P40818)
T5 sequence (whole entry): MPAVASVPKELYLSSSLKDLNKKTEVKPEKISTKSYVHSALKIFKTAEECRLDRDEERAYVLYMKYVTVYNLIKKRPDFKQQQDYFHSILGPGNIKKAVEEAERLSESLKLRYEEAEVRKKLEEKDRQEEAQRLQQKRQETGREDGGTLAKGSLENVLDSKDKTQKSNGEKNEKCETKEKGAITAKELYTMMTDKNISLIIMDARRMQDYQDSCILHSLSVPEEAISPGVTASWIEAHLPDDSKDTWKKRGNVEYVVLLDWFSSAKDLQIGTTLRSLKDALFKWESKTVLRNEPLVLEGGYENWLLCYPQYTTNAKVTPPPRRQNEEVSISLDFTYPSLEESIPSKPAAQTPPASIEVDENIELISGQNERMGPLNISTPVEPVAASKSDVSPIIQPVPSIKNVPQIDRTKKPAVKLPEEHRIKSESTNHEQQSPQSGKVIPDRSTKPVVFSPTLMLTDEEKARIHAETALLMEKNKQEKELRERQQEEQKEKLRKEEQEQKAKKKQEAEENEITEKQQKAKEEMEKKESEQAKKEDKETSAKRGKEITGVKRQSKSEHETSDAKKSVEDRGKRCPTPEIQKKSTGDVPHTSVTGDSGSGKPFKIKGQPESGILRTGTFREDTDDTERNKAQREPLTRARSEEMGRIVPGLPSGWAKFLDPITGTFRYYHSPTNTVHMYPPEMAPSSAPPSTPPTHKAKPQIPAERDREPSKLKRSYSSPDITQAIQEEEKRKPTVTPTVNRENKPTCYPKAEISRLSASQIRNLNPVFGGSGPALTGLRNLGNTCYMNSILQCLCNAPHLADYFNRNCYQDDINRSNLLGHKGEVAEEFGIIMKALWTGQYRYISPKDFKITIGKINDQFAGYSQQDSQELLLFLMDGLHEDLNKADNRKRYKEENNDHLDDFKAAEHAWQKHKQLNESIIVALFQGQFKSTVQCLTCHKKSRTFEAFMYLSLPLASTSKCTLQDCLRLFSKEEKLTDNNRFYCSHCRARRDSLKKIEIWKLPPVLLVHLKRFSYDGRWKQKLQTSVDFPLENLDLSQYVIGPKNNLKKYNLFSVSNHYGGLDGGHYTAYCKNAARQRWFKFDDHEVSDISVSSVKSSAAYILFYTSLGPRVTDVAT
Method in brief: as §1

USP9X = USP9X (UniProt Q93008)
Method in brief: as §1

UniProt O00487 = target: UniProt O00487
Method in brief: as §1

Measured: log2 ratio of Biotin-Ahx-Ub-VS probe labelling

Chain of USP9X (Q93008 whole entry): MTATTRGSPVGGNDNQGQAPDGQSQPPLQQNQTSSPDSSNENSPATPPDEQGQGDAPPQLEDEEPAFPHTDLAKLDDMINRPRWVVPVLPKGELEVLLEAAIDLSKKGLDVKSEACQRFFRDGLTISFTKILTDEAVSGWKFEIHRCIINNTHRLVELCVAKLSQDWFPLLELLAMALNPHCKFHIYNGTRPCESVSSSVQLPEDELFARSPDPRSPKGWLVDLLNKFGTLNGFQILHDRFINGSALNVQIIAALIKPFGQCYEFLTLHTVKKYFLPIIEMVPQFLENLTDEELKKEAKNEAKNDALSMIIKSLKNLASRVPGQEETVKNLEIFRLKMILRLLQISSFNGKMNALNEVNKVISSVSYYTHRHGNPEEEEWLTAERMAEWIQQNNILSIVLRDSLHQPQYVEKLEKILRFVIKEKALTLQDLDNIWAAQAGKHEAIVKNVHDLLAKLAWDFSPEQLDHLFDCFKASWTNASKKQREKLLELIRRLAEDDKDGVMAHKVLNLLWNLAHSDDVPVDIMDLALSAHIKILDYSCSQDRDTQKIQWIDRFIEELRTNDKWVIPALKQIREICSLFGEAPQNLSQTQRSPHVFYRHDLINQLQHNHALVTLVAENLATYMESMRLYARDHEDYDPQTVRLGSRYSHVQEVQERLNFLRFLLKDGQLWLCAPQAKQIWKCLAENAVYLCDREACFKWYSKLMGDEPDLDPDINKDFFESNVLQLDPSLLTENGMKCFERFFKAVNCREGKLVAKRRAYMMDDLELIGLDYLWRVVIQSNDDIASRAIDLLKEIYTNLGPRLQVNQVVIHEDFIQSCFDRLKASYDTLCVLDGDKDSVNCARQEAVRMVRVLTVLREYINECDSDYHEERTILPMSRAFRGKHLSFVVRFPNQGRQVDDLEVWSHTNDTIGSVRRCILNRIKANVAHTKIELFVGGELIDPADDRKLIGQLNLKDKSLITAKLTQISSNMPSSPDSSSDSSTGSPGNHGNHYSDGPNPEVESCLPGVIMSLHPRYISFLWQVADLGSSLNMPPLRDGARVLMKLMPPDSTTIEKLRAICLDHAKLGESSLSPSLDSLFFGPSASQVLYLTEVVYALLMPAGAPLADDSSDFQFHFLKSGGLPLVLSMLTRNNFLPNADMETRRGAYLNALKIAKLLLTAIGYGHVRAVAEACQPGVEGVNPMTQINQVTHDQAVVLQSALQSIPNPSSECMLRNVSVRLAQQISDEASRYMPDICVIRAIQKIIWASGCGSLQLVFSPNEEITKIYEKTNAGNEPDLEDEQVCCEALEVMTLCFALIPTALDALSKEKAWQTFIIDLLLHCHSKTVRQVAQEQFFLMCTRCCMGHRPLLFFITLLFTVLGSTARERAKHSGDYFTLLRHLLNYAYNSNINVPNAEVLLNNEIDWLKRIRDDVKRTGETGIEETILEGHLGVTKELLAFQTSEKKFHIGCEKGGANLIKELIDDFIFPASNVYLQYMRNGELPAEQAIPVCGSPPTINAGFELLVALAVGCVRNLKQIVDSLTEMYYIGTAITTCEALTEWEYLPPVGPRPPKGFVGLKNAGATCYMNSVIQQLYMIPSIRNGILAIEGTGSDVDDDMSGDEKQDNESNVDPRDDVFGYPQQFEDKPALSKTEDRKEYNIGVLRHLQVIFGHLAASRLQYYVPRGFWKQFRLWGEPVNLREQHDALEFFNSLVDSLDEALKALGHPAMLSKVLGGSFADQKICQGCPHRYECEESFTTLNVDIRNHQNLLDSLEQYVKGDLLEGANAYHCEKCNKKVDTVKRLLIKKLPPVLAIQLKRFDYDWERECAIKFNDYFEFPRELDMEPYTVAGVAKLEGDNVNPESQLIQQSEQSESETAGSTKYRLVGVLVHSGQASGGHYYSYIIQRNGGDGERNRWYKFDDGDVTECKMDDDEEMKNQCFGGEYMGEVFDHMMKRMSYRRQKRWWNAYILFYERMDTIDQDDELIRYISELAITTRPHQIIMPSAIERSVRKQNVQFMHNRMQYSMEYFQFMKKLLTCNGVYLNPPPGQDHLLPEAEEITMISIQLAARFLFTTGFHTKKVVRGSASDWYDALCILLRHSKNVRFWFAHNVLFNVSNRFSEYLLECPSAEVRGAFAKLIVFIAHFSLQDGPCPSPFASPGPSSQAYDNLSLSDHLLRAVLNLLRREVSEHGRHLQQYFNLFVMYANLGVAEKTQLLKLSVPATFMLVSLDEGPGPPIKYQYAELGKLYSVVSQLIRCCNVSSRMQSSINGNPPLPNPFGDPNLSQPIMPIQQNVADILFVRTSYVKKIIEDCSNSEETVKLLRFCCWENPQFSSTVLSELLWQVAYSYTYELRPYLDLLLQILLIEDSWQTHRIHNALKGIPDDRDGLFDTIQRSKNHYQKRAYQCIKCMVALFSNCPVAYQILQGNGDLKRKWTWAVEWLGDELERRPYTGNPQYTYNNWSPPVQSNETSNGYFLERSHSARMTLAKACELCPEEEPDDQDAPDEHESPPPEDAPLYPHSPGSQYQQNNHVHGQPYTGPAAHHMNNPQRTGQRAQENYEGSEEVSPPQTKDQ
Chain of USP7 (Q93009 whole entry, looked up): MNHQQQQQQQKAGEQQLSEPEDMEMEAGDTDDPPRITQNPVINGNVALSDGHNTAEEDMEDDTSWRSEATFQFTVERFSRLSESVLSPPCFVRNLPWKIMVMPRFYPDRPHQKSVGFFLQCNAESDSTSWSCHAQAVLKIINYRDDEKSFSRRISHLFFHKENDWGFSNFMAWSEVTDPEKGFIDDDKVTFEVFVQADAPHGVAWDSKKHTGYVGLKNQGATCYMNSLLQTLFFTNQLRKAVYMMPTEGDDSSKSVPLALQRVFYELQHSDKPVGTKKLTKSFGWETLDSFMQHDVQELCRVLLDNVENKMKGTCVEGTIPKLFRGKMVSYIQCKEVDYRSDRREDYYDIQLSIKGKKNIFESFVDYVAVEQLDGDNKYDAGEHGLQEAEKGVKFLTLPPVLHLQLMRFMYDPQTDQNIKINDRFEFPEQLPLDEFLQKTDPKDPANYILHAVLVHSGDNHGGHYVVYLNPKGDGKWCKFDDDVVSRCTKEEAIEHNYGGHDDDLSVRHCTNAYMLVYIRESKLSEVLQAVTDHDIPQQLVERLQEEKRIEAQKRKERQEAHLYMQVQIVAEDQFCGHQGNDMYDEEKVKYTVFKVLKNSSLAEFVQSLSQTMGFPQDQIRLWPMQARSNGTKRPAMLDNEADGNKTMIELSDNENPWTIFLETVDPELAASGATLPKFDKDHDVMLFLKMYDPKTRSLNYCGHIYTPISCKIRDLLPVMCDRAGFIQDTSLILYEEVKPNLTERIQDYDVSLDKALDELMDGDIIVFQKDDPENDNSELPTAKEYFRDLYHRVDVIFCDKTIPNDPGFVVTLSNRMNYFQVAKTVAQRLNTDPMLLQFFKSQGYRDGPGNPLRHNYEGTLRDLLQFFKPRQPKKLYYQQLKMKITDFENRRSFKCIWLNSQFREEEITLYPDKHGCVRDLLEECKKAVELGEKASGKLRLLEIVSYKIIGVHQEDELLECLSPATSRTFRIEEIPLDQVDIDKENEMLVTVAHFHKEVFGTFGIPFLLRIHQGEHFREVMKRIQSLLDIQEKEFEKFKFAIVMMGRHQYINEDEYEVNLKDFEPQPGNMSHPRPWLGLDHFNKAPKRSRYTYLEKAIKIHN
Chain of USP46 (P62068 whole entry): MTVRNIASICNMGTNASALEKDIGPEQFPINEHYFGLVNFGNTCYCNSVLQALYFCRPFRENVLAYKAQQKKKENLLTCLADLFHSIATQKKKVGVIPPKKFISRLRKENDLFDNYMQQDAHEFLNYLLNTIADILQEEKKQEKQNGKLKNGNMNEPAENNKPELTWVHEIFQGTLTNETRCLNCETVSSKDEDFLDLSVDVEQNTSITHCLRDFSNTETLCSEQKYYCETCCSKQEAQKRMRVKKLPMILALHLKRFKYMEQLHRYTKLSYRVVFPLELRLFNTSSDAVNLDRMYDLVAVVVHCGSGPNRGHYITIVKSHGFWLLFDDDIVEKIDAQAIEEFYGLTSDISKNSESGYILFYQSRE
Chain of UniProt O00487 (O00487 whole entry): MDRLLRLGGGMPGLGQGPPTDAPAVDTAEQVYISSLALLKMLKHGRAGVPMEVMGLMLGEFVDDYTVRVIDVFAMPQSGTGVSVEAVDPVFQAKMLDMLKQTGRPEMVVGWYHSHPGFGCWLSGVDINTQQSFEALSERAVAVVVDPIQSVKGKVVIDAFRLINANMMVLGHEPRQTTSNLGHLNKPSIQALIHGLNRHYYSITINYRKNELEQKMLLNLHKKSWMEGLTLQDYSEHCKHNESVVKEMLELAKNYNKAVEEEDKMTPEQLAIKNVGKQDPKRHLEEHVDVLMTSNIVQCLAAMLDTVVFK

Cc1nc(CN2CCCN(C(=O)CCl)CC2)no1.Cl
inactive: USP42 0.102 | USP46 0.0734 | USP47 -0.095 | USP48 0.261 | USP5 -0.016 | USP54 -0.482 | USP7 -0.0348 | USP8 0.237 | USP9X 0.101 | UniProt O00487 0.118
